Calls of active or inactive are those of the source.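 The calls were made as follows: active = EC50 at most 10 µM with percent response changing by at least 30% across doses, from a valid fit; inactive = the rest.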
Assay: GST-GSH bead binding interference, SAR follow-up, counter-screen for Rab7 GTPase inhibitor project, biochemical, flow cytometry beads, round 1 (AID 602137)
Conditions: GST-GFP on GSH beads; series mostly up to 100 µM

Structure (SMILES) | outcome
Cc1ccc(Nc2nc3sc4c(c3c(=O)o2)CCN(C)C4)cc1 | inactive
CC1(C)CCc2sc(NC(=S)NC(=O)c3ccccc3)c(C(=O)O)c2C1 | inactive
Cc1ccc(NC(=O)Nc2sc3c(c2C(=O)O)CCN(C)C3)cc1 | inactive
CC1(C)Cc2c(sc(NC(=S)NC(=O)c3cccc(Br)c3)c2C(=O)O)CO1 | inactive
CC1(C)Cc2c(sc(NC(=S)Nc3ccccc3)c2C(=O)O)CO1 | inactive
CCOC(=O)c1c(NC(=O)Nc2ccc(F)cc2)sc2c1CCN(C)C2 | inactive
NS(=O)(=O)c1ccc(N2N=C(c3ccccc3)CC2c2ccccc2)cc1 (stereo not given) | inactive
CC1(C)Cc2c(sc(NC(=S)NC(=O)c3cccc(F)c3)c2C(=O)O)CO1 | inactive
CC1(C)Cc2c(sc(NC(=S)NC(=O)c3ccccc3)c2C(=O)O)CO1 | inactive
CC(C)(C)OC(=O)c1c(NC(=S)NC(=O)c2ccccc2)sc2c1CCOC2 | inactive
COc1ccc(C2CC(c3ccccc3)=NN2c2ccc(S(N)(=O)=O)cc2)cc1 (stereo not given) | inactive
CCOC(=O)c1c(NC(=O)NC(C)(C)C)sc2c1CCN(C)C2 | inactive
CN1CCc2c(sc(NC(=O)Nc3ccc(F)cc3)c2C(=O)O)C1 | inactive
CC1(C)Cc2c(sc(NC(=O)Cc3ccccc3)c2C(=O)O)CO1 | inactive
O=C(NC(=S)Nc1sc2c(c1C(=O)O)CCOC2)c1ccccc1 | inactive
CCOC(=O)c1c(NC(=O)Nc2ccc(C)cc2)sc2c1CCN(C)C2 | inactive
CC1(C)Cc2c(sc(NC(=O)NC(=O)c3ccccc3)c2C(=O)O)CO1 | inactive
COc1ccc(C(=O)NC(=S)Nc2sc3c(c2C(=O)O)CC(C)(C)OC3)cc1 | inactive
COC(=O)c1c(NC(=S)NC(=O)c2ccccc2)sc2c1CC(C)(C)OC2 | inactive
COC(=O)c1c(N)sc2c1CC(C)(C)OC2 | inactive
CCOC(=O)c1c(N)sc2ccccc12 | inactive
CC1(C)Cc2c(sc(NC(=S)NC(=O)c3ccc(Br)cc3)c2C(=O)O)CO1 | inactive
CN1CCc2c(sc3nc(Nc4ccc(F)cc4)oc(=O)c23)C1 | inactive
CC1Cc2c(sc(NC(=S)NC(=O)c3ccccc3)c2C(=O)O)CO1 (stereo not given) | inactive
CC1(C)Cc2c(sc(NC(=S)NC(=O)c3ccccc3Br)c2C(=O)O)CO1 | inactive
CCOC(=O)c1c(NC(=S)NC(=O)c2ccccc2)sc2ccccc12 | inactive
O=C(C#Cc1ccccc1)c1cccc([N+](=O)[O-])c1 | inactive
COc1cccc(C(=O)NC(=S)Nc2sc3c(c2C(=O)O)CC(C)(C)OC3)c1 | inactive
CCOC(=O)c1c(NC(=S)Nc2ccccc2)sc2c1CC(C)(C)OC2 | inactive
CC1(C)Cc2c(sc(NC(=S)NC(=O)c3ccccc3F)c2C(=O)O)CO1 | inactive

From PubChem BioAssay AID602137 (NMMLSC, 2011)
